In PubChem BioAssay one finds composite z-score, z-score and composite Z-score data, which are given here for 5 molecules.

The source made the active and inactive calls.

The test system of test [1] is Human papillomavirus type 1a protein E7 (residues 44-93). Description: small molecules binding HPV E7 44-93 – biochemical, small-molecule microarray, residues 44-93, 635 nm fluorescence, primary screen (AID 1108).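 Also: E7 fragment applied at 1 µg/mL in TBST for 1 h at 4 C; score combines spot fluorescence with its signal to noise ratio.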 The note with it: fluorescence 635 nm, higher = more signal.
A short description of test [2]: hepatitis C replication reporter changes, two-sided – Huh7 cells, luciferase reporter, HCV replication inhibitor project, primary screen (AID 1109).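 Also: huh7 hepatoma cells harbouring a luciferase neomycin HCV replicon reporter; luciferase luminescence as measure of HCV replicon replication; test concentration not given here.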 The settings on record: Huh7 HCV replicon luciferase reporter, 48 h; higher = more signal.
Test [3] concerns the target Left-right determination factor 2 (Homo sapiens) (UniProt O00292). Description: small molecules binding LEFTY2 protein – biochemical, small-molecule microarray, 635 nm fluorescence scan, primary screen (AID 1110). The note with it: higher = more signal.
For test [4], the target named is Calmodulin-1 (Homo sapiens) (UniProt P0DP23). Briefly: small molecules binding calmodulin-1 with EGTA – biochemical, small-molecule microarray, Cy5-labelled CALM1, profiling panel (AID 1111).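 Also: labelled calmodulin applied in Tris saline Tween buffer holding calcium plus EGTA and DTT.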 The settings on record: Cy5-CALM1 binding fluorescence, higher = more signal.
The target is the same in test [5]. Briefly: small molecules binding Ca-loaded calmodulin-1 – biochemical, small-molecule microarray, Cy5-labelled CALM1, plus calcium, artefact control for SMM control-protein annotation, profiling panel (AID 1112).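 Also: score merges spot fluorescence with signal to noise from triplicate slides.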 The settings on record: Cy5-CALM1 binding fluorescence, higher = more signal.
Test [6] in a line: probe aWnt5a binding to arrayed compounds – biochemical, biotinylated probe, 635/667 nm fluorescence, primary screen (AID 1113).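 Also: score merges 667 nm fluorescence intensity with signal-to-noise per printed feature.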 The settings on record: small-molecule microarray, higher = more signal.
Test [7] in a line: probe aShh binding to arrayed compounds – biochemical, biotinylated probe, 635/667 nm fluorescence, primary screen (AID 1114).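 Also: probe is biotin-labelled aShh protein from a stem cell growth factor screen; measures binding of labelled protein to compounds printed on the slide; score merges feature fluorescence at 667 nm with signal-to-noise.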 The settings on record: small-molecule microarray, higher = more signal.
The nature of test [8]: probe aNog binding to arrayed compounds – biochemical, biotinylated probe, 635/667 nm fluorescence, primary screen (AID 1115).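 Also: probe is biotinylated aNog protein used at 0.15 µg/mL for 1 h at 4 C; z-score combines 667 nm fluorescence of each spot with its signal to noise.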 The settings on record: small-molecule microarray, higher = more signal.
The target in test [9] is Torsin-1A-interacting protein 1 (Homo sapiens) (UniProt Q5JTV8). Description: compound microarray binding of lysate hLAP1 – cell lysate, small-molecule microarray, COS7 lysate, 635/667 nm fluorescence, primary screen (AID 1116). The settings on record: 635 nm fluorescence, higher = more signal.
The target in test [10] is Alpha-bungarotoxin (Bungarus multicinctus) (UniProt P60615). Briefly: compounds binding labelled alpha-BTX control protein – biochemical, small-molecule microarray, Alexa647 label, 635/667 nm fluorescence, artefact control for SMM control protein annotation, profiling panel (AID 1117). The settings on record: alpha-BTX-A647 binding fluorescence, higher = more signal.
For another test, the target named is Albumin (Bos taurus) (UniProt P02769). Description: compounds binding labelled BSA control protein – biochemical, small-molecule microarray, Alexa647 label, 635/667 nm fluorescence, artefact control for SMM control protein annotation, profiling panel (AID 1118).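 Also: score merges 667 nm emission intensity and signal-to-noise per printed compound spot.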 The note with it: BSA-A647 binding, fluorescence 635 nm, higher = more signal.
Test [11] in a line: probe aXIP binding to arrayed compounds – biochemical, NeuroSMM set, 635/667 nm fluorescence, primary screen (AID 1119).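 Also: probe is the protein aXip251-270 applied at 1 µg/mL to compound-printed slides; binding of probe to printed compounds measured as 667 nm fluorescence plus signal to noise.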 The settings on record: small-molecule microarray, higher = more signal, called active from +8 up or from −8 down.
The nature of test [12]: probe aNOTCH3 binding on compound microarray – biochemical, small-molecule microarray, 635/667 nm fluorescence, primary screen (AID 1120).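 Also: probe is a biotin-tagged antibody raised against NOTCH3 rather than NOTCH3 protein; score merges spot fluorescence near 667 nm with spot signal to noise.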 The settings on record: higher = more signal.
The nature of test [13]: probe aNOTCH2 binding on compound microarray – biochemical, small-molecule microarray, 635/667 nm fluorescence, primary screen (AID 1121).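 Also: score merges feature fluorescence read at 667 nm with its signal to noise.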 The note with it: higher = more signal.
The target in test [14] is Carbonic anhydrase 2 (Homo sapiens) (UniProt P00918). Description: compounds binding carbonic anhydrase 2 – biochemical, small-molecule microarray, Alexa647-labelled CAII, profiling panel (AID 1122). The note with it: CAII-A647 binding fluorescence, higher = more signal.
A short description of test [15]: COS7 lysate on small-molecule microarray, probe aHis, 635 nm (AID 1123).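 Also: z-score combines 667nm fluorescence intensity with signal-to-noise per printed compound spot.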 The note with it: COS7 cell lysate, fluorescence, higher = more signal.
Test [16] can be described thus: probe aLAP1 signal on lysate-treated microarray – cell lysate, small-molecule microarray, COS7 lysate, primary screen (AID 1124).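 Also: lysate comes from COS7 cells expressing LAP1 and is applied at 0.3 µg/mL; score merges spot fluorescence near 667 nm with signal-to-noise over triplicate slides.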 The settings on record: probe aLAP1, fluorescence, higher = more signal.
The next test relates to Sam68 (KHDRBS1). Description: compounds binding KHDRBS1 protein – biochemical, small-molecule microarray, 635 nm fluorescence, primary screen (AID 1125).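 Also: score merges 667 nm channel intensity with signal to noise over triplicate slides.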 The note with it: higher = more signal.
Test [17] deals with Chordin-like protein 2 (CHRDL2). Briefly: compounds binding chordin-like 2 – biochemical, small-molecule microarray, 635 nm fluorescence, primary screen (AID 1126).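 Also: printed compound slides probed with Chrdl2 protein at 4 µg/mL for 1 h at 4 C; score merges 667 nm emission intensity with signal to noise over three replicate slides.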 The settings on record: fluorescence 635 nm, higher = more signal.
For test [18], the target named is Concanavalin-A (Canavalia ensiformis) (UniProt P02866). Description: compounds binding concanavalin A lectin – biochemical, small-molecule microarray, Alexa647 label, 635 nm, artefact control for SMM control protein annotation, primary screen (AID 1127).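 Also: z combines 667 nm emission intensity with signal-to-noise across three replicate slides.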 The settings on record: ConA-A647 binding fluorescence, higher = more signal.
Sequence of Concanavalin-A (Canavalia ensiformis) (P02866 whole entry, looked up): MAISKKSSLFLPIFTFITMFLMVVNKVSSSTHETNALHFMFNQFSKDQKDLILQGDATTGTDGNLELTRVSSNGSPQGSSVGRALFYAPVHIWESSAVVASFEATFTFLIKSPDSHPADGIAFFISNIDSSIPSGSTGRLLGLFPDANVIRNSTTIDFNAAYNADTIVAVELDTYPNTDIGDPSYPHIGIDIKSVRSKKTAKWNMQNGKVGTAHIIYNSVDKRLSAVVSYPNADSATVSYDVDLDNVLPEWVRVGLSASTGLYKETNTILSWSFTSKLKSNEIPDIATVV

Sequence of Left-right determination factor 2 (Homo sapiens) (O00292 whole entry, looked up): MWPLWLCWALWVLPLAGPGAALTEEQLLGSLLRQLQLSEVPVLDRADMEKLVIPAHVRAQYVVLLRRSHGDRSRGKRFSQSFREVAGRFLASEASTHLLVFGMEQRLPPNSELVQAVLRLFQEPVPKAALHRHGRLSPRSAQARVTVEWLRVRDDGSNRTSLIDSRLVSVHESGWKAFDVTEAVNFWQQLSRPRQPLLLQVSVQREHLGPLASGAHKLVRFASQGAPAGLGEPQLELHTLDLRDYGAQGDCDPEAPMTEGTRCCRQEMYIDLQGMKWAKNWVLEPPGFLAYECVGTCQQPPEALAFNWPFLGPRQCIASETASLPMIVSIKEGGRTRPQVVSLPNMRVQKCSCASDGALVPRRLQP
Sequence of Albumin (Bos taurus) (P02769 whole entry, looked up): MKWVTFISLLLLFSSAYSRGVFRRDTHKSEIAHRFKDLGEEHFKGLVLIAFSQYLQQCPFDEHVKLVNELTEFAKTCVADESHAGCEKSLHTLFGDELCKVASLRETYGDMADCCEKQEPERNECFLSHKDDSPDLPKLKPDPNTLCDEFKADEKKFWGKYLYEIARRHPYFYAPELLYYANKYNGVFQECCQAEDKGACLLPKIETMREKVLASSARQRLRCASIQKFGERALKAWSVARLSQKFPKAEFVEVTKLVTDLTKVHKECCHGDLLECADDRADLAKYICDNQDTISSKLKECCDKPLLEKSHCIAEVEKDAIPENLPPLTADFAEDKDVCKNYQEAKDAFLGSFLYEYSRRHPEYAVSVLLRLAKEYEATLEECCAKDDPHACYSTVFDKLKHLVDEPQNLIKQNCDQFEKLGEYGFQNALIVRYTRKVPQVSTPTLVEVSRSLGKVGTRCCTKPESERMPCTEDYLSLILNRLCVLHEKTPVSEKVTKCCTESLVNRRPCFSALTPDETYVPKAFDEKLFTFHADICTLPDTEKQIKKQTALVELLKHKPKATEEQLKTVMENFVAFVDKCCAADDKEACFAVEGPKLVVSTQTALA
Sequence of Torsin-1A-interacting protein 1 (Homo sapiens) (Q5JTV8 whole entry, looked up): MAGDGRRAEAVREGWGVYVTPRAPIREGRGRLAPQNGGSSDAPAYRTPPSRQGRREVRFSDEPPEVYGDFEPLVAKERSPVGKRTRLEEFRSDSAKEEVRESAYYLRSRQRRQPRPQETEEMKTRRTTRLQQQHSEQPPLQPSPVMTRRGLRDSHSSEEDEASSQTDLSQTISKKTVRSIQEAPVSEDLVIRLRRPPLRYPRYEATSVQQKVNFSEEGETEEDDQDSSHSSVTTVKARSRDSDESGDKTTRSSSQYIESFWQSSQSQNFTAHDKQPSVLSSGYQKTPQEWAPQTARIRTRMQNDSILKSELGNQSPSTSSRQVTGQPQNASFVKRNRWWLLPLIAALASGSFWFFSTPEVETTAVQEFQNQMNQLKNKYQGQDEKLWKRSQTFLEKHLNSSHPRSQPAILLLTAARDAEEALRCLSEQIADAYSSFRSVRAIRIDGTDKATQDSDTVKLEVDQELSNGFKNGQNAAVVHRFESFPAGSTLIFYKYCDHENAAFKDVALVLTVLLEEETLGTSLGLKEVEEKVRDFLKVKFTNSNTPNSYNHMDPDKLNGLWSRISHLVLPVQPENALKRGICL
Sequence of Alpha-bungarotoxin (Bungarus multicinctus) (P60615 whole entry, looked up): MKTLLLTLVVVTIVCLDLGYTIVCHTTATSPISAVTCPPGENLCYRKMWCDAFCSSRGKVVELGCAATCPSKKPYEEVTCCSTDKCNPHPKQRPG

For `O=C1C2C=CC(C(O)c3ccc([N+](=O)[O-])cc3)N(Nc3ccccc3)C2C(=O)N1c1ccccc1` (stereo not given), the composite z-score is 0.342 in test [1]; -0.0424 in [3]; 0.0871 in test [4]; -0.447 in [5]; -0.0512 in test [6]; 0.284 in [7]. Also, the composite z-score is -0.175 in test [8]; -0.175 in [9]; -0.0428 in test [10]; 0.822 in the test with Albumin (Bos taurus); 0.261 in test [12]; -0.0591 in [13]. The composite z-score in [14] is 0.77; in test [15], 1.42; in test [16] it was -0.163; in the test with Sam68 (KHDRBS1) it was 0.594; in [17], -0.225; in test [18], 0.49. The z-score in test [2] is 0.649. Also, the composite Z-score in test [11] is -0.0589 (inactive).

For `CC1CC/C=C\[C@H]2OC34C=CCN(CCN5CCOCC5)C(=O)[C@H]3N(CCCCCCO)C(=O)[C@@H]4C2C(=O)O1` (stereo not given in full), the composite z-score in test [1] is -1.14; in test [3] it was -1.12; in test [4] it was -0.482; in test [5], -0.42; in test [6], -0.232; in test [7] it was -0.154. The composite z-score was -0.305 in test [8]; -0.933 in test [9]; -0.307 in test [10]; -0.0754 in the test with Albumin (Bos taurus); -0.438 in [12]; -0.14 in [13]. Also, the composite z-score in test [14] is 0.864; in test [15], -0.686; in test [16], -0.362; with Sam68 (KHDRBS1), -0.715; in [17] it was -0.756; in test [18], -1.53. Also, in test [2], the z-score is -0.709. Further, the composite Z-score in test [11] is 0.446 (inactive).

Take `CC(C)C(=C=CC[C@@H](O)c1ccc(OCCO)cc1)CCO`: the composite z-score was 0.0426 in test [1]; -0.141 in test [3]; 0.236 in test [4]; -0.421 in test [5]; -0.18 in [6]; -0.237 in [7]. Besides, the composite z-score in test [8] is -0.178; in [9], -0.117; in test [10] it was 0.441; with Albumin (Bos taurus), 0.261; in [12] it was -0.0259; in [13] it was -0.14. In addition, the composite z-score in [14] is 0.601; in test [15], 0.583; in test [16] it was -0.178; in the test on Sam68 (KHDRBS1), 0.275; in [17] it was 0.184; in test [18], 0.224. Besides, in test [2], the z-score is -0.283. Also, the composite Z-score in [11] was -0.488 (inactive).

With `NC(=O)NCC#Cc1ccc2c(c1)[C@]1(C(=O)N2)[C@H](C(=O)N2CCCCCCC2)[C@H]2C(=O)O[C@H](c3ccccc3)[C@H](c3ccccc3)N2[C@@H]1c1ccc(O)cc1`, the composite z-score in test [1] is 0.0787; in [3], 0.953; in test [4] it was 2.38; in test [5] it was 0.509; in test [6] it was 0.754; in [7], 1.54. The composite z-score in test [8] worked out at 2.78; in test [9], 2.19; in [10], 2.01; with Albumin (Bos taurus) it was 0.408; in test [12], 1.38; in test [13], 0.796. Besides, the composite z-score in [14] stood at 0.341; in test [15], 1.2; in [16], 0.624; in the test on Sam68 (KHDRBS1), 1.07; in test [17], 1.2; in test [18] it was 1.09. In addition, in test [2], the z-score was -1.13. Also, the composite Z-score in test [11] was -0.573 (inactive).

For `COc1cccc(OC)c1C(=O)O[C@H]1[C@@H]2OC(=O)[C@H](Cc3cccc(Br)c3)C/C=C/C[C@@H](Cc3cccc(Br)c3)C(=O)O[C@H]2[C@@H](OC)O[C@@H]1CO`, the composite z-score in test [1] was 0.479; in test [3], 0.309; in [4], -0.108; in [5], -0.0545; in [6] it was -0.0869; in [7], 0.111. For the same molecule, the composite z-score in test [8] was 0.113; in [9], 0.482; in test [10] it was 0.528; with Albumin (Bos taurus), 0.33; in test [12], -0.122; in test [13], -0.105. In addition, the composite z-score in test [14] was 0.628; in test [15], 1.2; in test [16] it was 0.56; in the test with Sam68 (KHDRBS1), 1.06; in [17], 0.351; in test [18], 0.293. Also, the z-score in [2] is -2.37. In addition, the composite Z-score in test [11] is 0.878 (inactive).
